The values below come from the OligoGym collection.
Also: reference of the scale not given here.

One experiment has as its target ADCYAP1. Briefly: pooled miR-30 sensor sort-seq; sequence = guide strand. The conditions noted are these: shRNA.
With TGGGCGACATCTCTTCTCCCGG, the sensor-assay potency score (higher = more potent) is -1.69. Still for that read-out and setting: the result for TTACATAAATACATGTTTGGAT reads -0.0777. Turning to TAGGCCTCGTTAAGGATCCCGT, the sensor-assay potency score (higher = more potent) is -0.922. Same read-out and setting: the figure for TAACCCTTTGTTTATACCTCTT is -0.602; for TTTGTTTCCGGTAGCGGCTGTA it is -0.47. Same read-out and setting: the result for TACGCCTCTTCCTCTGGCCTGA reads -1.02; that for TTTGTTTATACCTCTTCCCTAG, 0.232; that for TAGCTGTCCGTGAAGATCCCGT, -0.391. In the case of TCCGTGAAGATCCCGTCCGAGT, the sensor-assay potency score (higher = more potent) was -1.83.

With TTCCGGTAGCGGCTGTAGCTGT, the sensor-assay potency score (higher = more potent) is -1.35. The same measure, in the same setting: the figure for TCTTCCTCTGGCCTGATCCCGG is -1.48; for TTCCTCTGGCCTGATCCCGGGG it is -1.18; for TGTTTGGATAGAACACACGAGC it is -1.09. Still for that read-out and setting: the figure for TGTCCGTGAAGATCCCGTCCGA is -0.344; for ATTTGTTTCCGGTAGCGGCTGT it is -0.122; for TTGTTTATACCTCTTCCCTAGG it is -0.956.

TGCTGTGCATGATTATCCCATA gave a sensor-assay potency score (higher = more potent) of -1.74. The sequence TTGGATAGAACACACGAGCGAT had a sensor-assay potency score (higher = more potent) of -0.826.

As for TTGTTTCCGGTAGCGGCTGTAG, the sensor-assay potency score (higher = more potent) is -0.993.

In the case of TTATCCCATAGACCAGCAGGGC, the sensor-assay potency score (higher = more potent) is -1.43. Same read-out and setting: the figure for TTGACAGCCATTTGTTTCCGGT is -0.424.

In another experiment the target is ADC. Described as above. The conditions noted are these: shRNA.
As for TTTCAGTGACACTCCAAACTTT, the sensor-assay potency score (higher = more potent) was -0.644. Same read-out and setting: the result for TACACGATGGTCTTGGAGGTGG reads -0.24; that for TGGTCTTGGAGGTGGAACCATT, -1.77; that for ATGTTGTCAAAGACCAGCCAGT, -1.56.

On to TGACACTCCAAACTTTAGGCTC, for which the sensor-assay potency score (higher = more potent) is -0.511. Same read-out and setting: the figure for TTGTCAAACAGGACTGAGTTGA is -0.112; for TTCTTCTGCAGGATGGGGGTAG it is -0.285. The sequence TTGATCACGGAAGCAATCTCTT had a sensor-assay potency score (higher = more potent) of -0.838. For TTTTCAAGCAGGTGTCTGCAGG, the sensor-assay potency score (higher = more potent) was -0.788.

Take TTGCATACTTGAACTACAGCGA: the sensor-assay potency score (higher = more potent) was 0.563. On the same count and under the same terms, the figure for TTCAGTGACACTCCAAACTTTA is -0.979. On the same count and under the same terms, the result for TTCTGCAGCCATCAGCTGCCTT reads -1.15.

The next experiment concerns the target ADD2. The experiment is described as above. Conditions: shRNA.
On to TCTTATAGCTCTTCCATCCATC, for which the sensor-assay potency score (higher = more potent) is -0.635. The same measure, in the same setting: the result for TATAGCTCTTCCATCCATCATT reads -1.04; that for TGACTTCACATCTTGTCGGTTT, -0.214. Same read-out and setting: the figure for TTAAATGTAGAGATAGCTCCAT is 0.598; for TTCCTCTCCACCTCTTTCTTGT it is -0.367. As for TTTGGTATCCTCGTCTCCCTTG, the sensor-assay potency score (higher = more potent) was -0.18. The same measure, in the same setting: the figure for TCTGTTGTTTTGATCCTCCTTA is 0.276.
